From PubChem BioAssay AID485270 (The Scripps Research Institute Molecular Screening Center, 2010)
In all, about 330,000 compounds went through this assay and about 5,800 (1.8%) were called active. This excerpt belongs to a sample that is enriched for actives. A number with no mark means an inactive call. Cut-off read from the data, not from the text of the source: active = inhibition mostly above about 38% (no sharp cut-off); inactive = mostly below about 40%.

These compounds were tested against Orexin/Hypocretin receptor type 1 (Homo sapiens) (UniProt O43613) (assay: blocks the human orexin 1 receptor (AID 485270;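 note: 0% = agonist challenge alone and 100% = reference antagonist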)). Conditions: OX1R-expressing cells, FRET antagonist read-out; at 6.6 µM; active compounds read high.
Orexin/Hypocretin receptor type 1 (Homo sapiens), sequence (O43613 whole entry, looked up): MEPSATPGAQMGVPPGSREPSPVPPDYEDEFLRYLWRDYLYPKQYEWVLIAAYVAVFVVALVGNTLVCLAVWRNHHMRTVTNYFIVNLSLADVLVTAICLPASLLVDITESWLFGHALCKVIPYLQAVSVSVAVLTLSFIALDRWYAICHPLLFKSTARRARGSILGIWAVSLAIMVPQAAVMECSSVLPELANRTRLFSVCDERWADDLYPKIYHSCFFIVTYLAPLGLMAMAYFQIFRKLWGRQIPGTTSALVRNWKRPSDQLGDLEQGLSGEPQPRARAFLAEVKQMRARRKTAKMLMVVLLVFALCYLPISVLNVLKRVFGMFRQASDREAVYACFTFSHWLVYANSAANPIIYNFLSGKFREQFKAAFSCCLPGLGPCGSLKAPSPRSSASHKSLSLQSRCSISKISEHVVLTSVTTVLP
With `O=C(N[C@H]1C/C=C\C(c2ccc(F)cc2)N(Cc2ccccc2)C(=O)C1)OCC1c2ccccc2-c2ccccc21` (stereo not given in full) the inhibition was 14.6%.
`CCn1c(=S)[nH]c2cc(S(=O)(=O)N3CCOCC3)ccc21` gave an inhibition of 8.76%.
Compound `CNC[C@H]1Oc2c(NC(=O)C3CCCCC3)cccc2C(=O)N([C@H](C)CO)C[C@@H]1C` has an inhibition of 6.17%.
For `COc1ccc(-c2csc(-c3cccs3)n2)cc1OC`, the inhibition was 11.9%.
`O=C(COC(=O)/C=C/c1ccc(Br)o1)Nc1cccc(S(=O)(=O)N2CCOCC2)c1` was tested, and the inhibition was 4.21%.
In the case of `Nc1ccc2nc3c(=O)[nH]c(=S)[nH]c3nc2c1`, the inhibition is reported as 93.8% (active).
`CC(=O)N1CCN(C(=O)c2cccc(S(=O)(=O)Nc3ccc(C)cc3)c2)CC1` showed an inhibition of -3.44%.
`O=C(COC(=O)CN1C(=O)C2CCCCC2C1=O)Nc1ccc(F)c(F)c1F` (stereo not given) gave an inhibition of 0.98%.
With `O=C(NC(Cc1c[nH]c2ccccc12)C(=O)N/N=C/c1ccc(Br)cc1)c1cccs1` (stereo not given) the inhibition was 68.7% (active).
For `Fc1ccc2[nH]c3c(N4CCSCC4)ncnc3c2c1`, the inhibition was 85.8% (active).
Work on `Cc1cc(CO)nn1-c1ccc([N+](=O)[O-])cc1` yielded an inhibition of 46.5%.
With `Cc1cc(C)cc(NC(=O)CSCc2cnn(-c3ccccc3)c2-n2cccc2)c1` the inhibition was 68.1%.
With `Cc1cc(C(=O)NC2CCCc3c2cnn3-c2cccc(C)c2C)c(C)o1` (stereo not given) the inhibition was 81% (active).
In the case of `COc1ccc2sc(-c3ccc(N(C)C)cc3)c(C#CCO)c2c1`, the inhibition is reported as 50.3% (active).
Compound `COc1cc(/C=C2\Oc3ccc(C#Cc4ccc(O)cc4)cc3C2=O)cc(OC)c1` has an inhibition of 2.43%.
`C=CCn1c(SCC(=O)NCc2ccccc2)nnc1-c1cc(Br)ccc1O` showed an inhibition of 13.4%.
In the case of `O=c1ccc2c(-c3ccccc3S(=O)(=O)O)c3ccc(O)c(O)c3oc-2c1O`, the inhibition is reported as 55.9% (active).
In the case of `CCOc1ccc(/C=N/NC(N)=S)cc1`, the inhibition is reported as 27.9%.
`O=C(c1ccc2c(c1)OCO2)N1CCOCC1` gave an inhibition of 14.4%.
For `Cc1ccc(S(=O)(=O)N2[C@@H](c3ccccc3F)C(C(=O)O)=CC[C@H]2c2ccc(Cl)cc2)cc1`, the inhibition was 64.8% (active).
In the case of `CCCCN(C)CCCNC(=O)c1cc(-c2cccs2)nc2ccccc12`, the inhibition is reported as 13.3%.
`CC(=O)N(O)CCCCCNC(=O)CCC(=O)N(O)CCCCCNC(=O)CCC(=O)N(O)CCCCCNC(=O)CCC(=O)O` gave an inhibition of 3.94%.
With `C#CCOCCOCCOCCNc1nc(N2CCN(C(=O)[C@H](CCC(=O)O)n3cc(CN)nn3)CC2)nc(N2CCN(C(=O)[C@H](CCC(=O)O)n3cc(CN)nn3)CC2)n1` the inhibition was 4.4%.
In the case of `O=C(Nc1ccccn1)C1CCN(S(=O)(=O)c2ccc3c(c2)OCCO3)CC1`, the inhibition is reported as -0.64%.
In the case of `O=[N+]([O-])c1ccc(N/N=C2/CCCCC2c2ccccn2)c([N+](=O)[O-])c1` (stereo not given), the inhibition is reported as 49.2% (active).
Work on `CC(=O)Nc1ccc(S(=O)(=O)N2CCN(c3ccc([N+](=O)[O-])c(NCCN4CCOCC4)c3)CC2)cc1` yielded an inhibition of 24.8%.
Work on `O=C(NCCNc1ccccc1[N+](=O)[O-])c1ccccc1F` yielded an inhibition of 9.6%.
With `CCN(C(=O)COC(=O)c1ccccc1O)c1cccc2ccccc12` the inhibition was 4.23%.
`C[C@H](CO)N1C[C@H](C)[C@H](CN(C)CC2CC2)Oc2ccc(NC(=O)CCN3CCOCC3)cc2C1=O` gave an inhibition of -2.5%.
With `COc1cccc(C(=O)NNC(=O)c2cccc(F)c2)c1` the inhibition was -10.7%.
`Cc1ccc(NC(=O)C2CC2)cc1S(=O)(=O)N1CCOCC1` showed an inhibition of 5.49%.
In the case of `O=C(CC1SC(N2CCOCC2)=NC1=O)Nc1ccccc1F` (stereo not given), the inhibition is reported as -1.73%.
Work on `O=C(NNS(=O)(=O)c1ccc([N+](=O)[O-])cc1)C1CCCCC1` yielded an inhibition of 34.2%.
For `Cc1[nH]n(C)c(=O)c1C(=O)c1c(-c2c(Cl)cccc2Cl)noc1C`, the inhibition was 38.8%.
Compound `COc1ccc(C(=O)OCC(=O)c2ccc(C)c(S(=O)(=O)N3CCOCC3)c2)cc1OC` has an inhibition of 27.8%.
`O=C1OCCN1C(=O)[C@H]1[C@H](c2ccc(F)cc2)C(c2ccccc2)=NN1c1ccc(Br)cc1` gave an inhibition of 7.86%.
For `COc1ccc(C2=Nn3c(nnc3-c3ccccc3OC)SC2)cc1OC1CCCC1`, the inhibition was 11.2%.
With `O=C(N[C@H]1C/C=C\C(c2cccc(F)c2)N(Cc2ccccc2)C(=O)C1)OCC1c2ccccc2-c2ccccc21` (stereo not given in full) the inhibition was 5.38%.
With `Cc1ccccc1NC(=O)CSC(=O)c1ccccc1` the inhibition was 3.63%.
`COc1ccc(Cl)cc1NC(=O)[C@@H]1CCCN1C(=O)c1cccs1` showed an inhibition of 1.43%.
For `O=C(OCC(=O)N1CCCCC1)c1ccc(OC(F)(F)F)cc1`, the inhibition was 10.9%.
`COc1ccc(CNC(=O)C[C@H]2C[C@H](C(=O)N3CCOCC3)[C@@]3(CCC4CCCC4)c4[nH]c5ccc(Cl)cc5c4CCN3C2=O)cc1OC` was tested, and the inhibition was 0.33%.
`O=C(NCCc1c[nH]c2ccccc12)c1cc2ccccc2oc1=O` was tested, and the inhibition was 1.13%.
In the case of `CN(C)C(=O)c1coc2nc3ccccc3nc12`, the inhibition is reported as 7.78%.
For `COc1cc(SC)ccc1C(=O)NNC(=O)C1COc2ccccc2O1` (stereo not given), the inhibition was 9.65%.
For `Cn1nnnc1SCC(=O)Nc1cccc(S(=O)(=O)N2CCCCC2)c1`, the inhibition was 12%.
With `COc1ccc(CN(Cc2ccc(OC)cc2)C(=O)c2cccs2)cc1` the inhibition was 5.1%.
Compound `CCOC(=O)C(C)Oc1cccc2c(=O)n(CC(=O)N3CCc4ccccc43)ccc12` (stereo not given) has an inhibition of 12.2%.
Compound `COc1ccc(CN2C(CC(=O)Nc3cccnc3)c3ccc(C(F)(F)F)cc3S2(=O)=O)cc1` (stereo not given) has an inhibition of 12.3%.
Compound `O=C(COC(=O)c1ccccn1)NNC(=O)c1ccc(Br)cc1` has an inhibition of -0.24%.
Work on `O=C1N[C@H](Cc2ccccc2)C(=O)N[C@H]1Cc1cn(S(=O)(=O)c2ccccc2)c2ccccc12` yielded an inhibition of 24.8%.
For `Nc1nc(-c2sc3nc4c(cc3c2N)CCCC4)nc(N2CCOCC2)n1`, the inhibition was 95.8% (active).
Compound `COc1cccc2sc3cc(NCC[C@@H]4CCCN4C)ccc3c(=O)c12` has an inhibition of 20.1%.
`CC(=O)NC(Cc1c[nH]c2ccccc12)C(=O)O` (stereo not given) showed an inhibition of 11.3%.
In the case of `COc1cc(C(=S)N2CCOCC2)cc(OC)c1OC(=O)c1ccc([N+](=O)[O-])cc1[N+](=O)[O-]`, the inhibition is reported as 113% (active).
